{"source": "paper PMC7862700", "about": "“An all-to-all approach to the identification of sequence-specific readers for epigenetic DNA modifications on cytosine”", "test_in_all_cases": "DAPPL (digital affinity profiling via proximity ligation, sequencing); 10 mM Tris-HCl pH 7.5, 50 mM NaCl, 1 mM DTT, 4% glycerol, room temperature, 30 min; GST-TFs on glutathione beads, 16-mer random dsDNA library, 0.1% formaldehyde crosslink after washing; high values mean tight binding", "key": {"[1]": {"target": "HSF1 (Homo sapiens, UniProt Q00613 1-529)", "sequence (Q00613 whole entry, the tested form may be a part)": "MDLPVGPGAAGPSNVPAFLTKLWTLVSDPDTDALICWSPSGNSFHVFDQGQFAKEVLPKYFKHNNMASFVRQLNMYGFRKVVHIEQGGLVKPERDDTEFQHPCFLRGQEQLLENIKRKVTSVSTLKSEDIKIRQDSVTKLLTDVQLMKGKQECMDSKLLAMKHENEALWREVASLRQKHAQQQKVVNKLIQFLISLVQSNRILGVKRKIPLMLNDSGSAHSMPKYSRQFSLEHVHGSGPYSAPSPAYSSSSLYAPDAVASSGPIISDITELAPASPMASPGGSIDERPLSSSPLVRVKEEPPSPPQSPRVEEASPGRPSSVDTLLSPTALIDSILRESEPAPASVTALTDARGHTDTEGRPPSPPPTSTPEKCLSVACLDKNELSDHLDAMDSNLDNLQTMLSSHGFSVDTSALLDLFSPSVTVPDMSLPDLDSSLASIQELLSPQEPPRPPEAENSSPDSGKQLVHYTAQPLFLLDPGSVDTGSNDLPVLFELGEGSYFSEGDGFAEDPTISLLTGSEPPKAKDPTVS", "conditions": "protein: recombinant; tags: N-terminal GST; chain copies: 3; dsDNA, one strand shown", "procedure,_shortened": "(§1)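 Human transcription factors carrying a GST fusion were produced in yeast, bound to glutathione beads, tagged with DNA barcodes and pooled together with a tag-only sample. Each pool was held with 200 nmole of a random double-stranded 16-mer DNA library in Tris/NaCl/DTT/glycerol buffer for 30 min at room temperature, then washed, crosslinked in 0.1% formaldehyde, proximity-ligated with BsaI/T4 ligase (1 h, 37 °C), PCR-amplified and sequenced on an Illumina NextSeq500. Binding signal is the read frequency of each hexamer for a given factor divided by its frequency in the tag-only sample.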"}, "[2]": {"target": "T1, ELK1 (Homo sapiens, UniProt P19419 1-428)", "T1 sequence": "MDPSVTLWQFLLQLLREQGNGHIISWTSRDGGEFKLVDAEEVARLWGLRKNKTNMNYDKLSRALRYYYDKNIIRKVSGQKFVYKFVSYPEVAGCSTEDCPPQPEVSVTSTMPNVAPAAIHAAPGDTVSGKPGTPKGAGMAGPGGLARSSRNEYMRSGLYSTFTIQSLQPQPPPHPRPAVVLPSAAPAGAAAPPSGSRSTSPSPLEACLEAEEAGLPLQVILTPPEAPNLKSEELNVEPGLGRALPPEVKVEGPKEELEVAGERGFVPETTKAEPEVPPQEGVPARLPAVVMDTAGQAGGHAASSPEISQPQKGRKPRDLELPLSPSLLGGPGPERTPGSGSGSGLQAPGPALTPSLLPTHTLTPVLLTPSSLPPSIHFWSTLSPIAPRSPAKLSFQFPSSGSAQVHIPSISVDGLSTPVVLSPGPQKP", "conditions": "protein: recombinant; tags: N-terminal GST; dsDNA, one strand shown", "procedure,_shortened": "as §1"}, "[3]": {"target": "T2, GABPA (Homo sapiens, UniProt Q06546 1-454)", "T2 sequence": "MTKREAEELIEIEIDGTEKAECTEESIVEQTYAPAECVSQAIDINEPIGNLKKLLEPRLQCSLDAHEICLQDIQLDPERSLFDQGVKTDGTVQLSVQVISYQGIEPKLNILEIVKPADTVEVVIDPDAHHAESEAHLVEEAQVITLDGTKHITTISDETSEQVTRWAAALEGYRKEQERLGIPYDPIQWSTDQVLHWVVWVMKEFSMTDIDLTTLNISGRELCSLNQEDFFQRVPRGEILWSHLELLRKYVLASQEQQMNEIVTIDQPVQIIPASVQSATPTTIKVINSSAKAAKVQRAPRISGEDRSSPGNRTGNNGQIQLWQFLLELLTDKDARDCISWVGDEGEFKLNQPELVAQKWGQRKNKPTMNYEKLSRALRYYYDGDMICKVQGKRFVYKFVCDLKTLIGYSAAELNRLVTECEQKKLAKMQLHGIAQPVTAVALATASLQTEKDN", "conditions": "protein: recombinant; tags: N-terminal GST; dsDNA, one strand shown", "procedure,_shortened": "as §1"}, "[4]": {"target": "ELF1 (Homo sapiens, UniProt P32519 1-619)", "sequence (P32519 whole entry)": "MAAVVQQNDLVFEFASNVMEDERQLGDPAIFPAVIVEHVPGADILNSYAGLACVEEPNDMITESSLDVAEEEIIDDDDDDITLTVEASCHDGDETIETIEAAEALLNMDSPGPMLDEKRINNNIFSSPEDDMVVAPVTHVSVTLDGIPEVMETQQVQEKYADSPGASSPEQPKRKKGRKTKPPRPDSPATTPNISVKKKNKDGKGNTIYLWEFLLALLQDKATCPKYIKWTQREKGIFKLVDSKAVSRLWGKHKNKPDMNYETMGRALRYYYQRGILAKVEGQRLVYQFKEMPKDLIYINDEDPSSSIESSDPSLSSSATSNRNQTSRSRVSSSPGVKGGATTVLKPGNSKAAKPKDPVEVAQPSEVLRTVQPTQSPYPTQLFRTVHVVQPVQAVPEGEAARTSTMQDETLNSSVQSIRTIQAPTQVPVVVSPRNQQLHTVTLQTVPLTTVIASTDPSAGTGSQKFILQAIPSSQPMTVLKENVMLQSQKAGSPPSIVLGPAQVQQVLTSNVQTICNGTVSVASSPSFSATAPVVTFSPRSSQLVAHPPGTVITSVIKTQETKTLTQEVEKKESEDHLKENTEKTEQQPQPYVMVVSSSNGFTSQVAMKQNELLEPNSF", "conditions": "protein: recombinant; tags: N-terminal GST; dsDNA, one strand shown", "procedure,_shortened": "as §1"}, "[5]": {"target": "T3, ELK3 (Homo sapiens, UniProt P41970 1-407)", "T3 sequence": "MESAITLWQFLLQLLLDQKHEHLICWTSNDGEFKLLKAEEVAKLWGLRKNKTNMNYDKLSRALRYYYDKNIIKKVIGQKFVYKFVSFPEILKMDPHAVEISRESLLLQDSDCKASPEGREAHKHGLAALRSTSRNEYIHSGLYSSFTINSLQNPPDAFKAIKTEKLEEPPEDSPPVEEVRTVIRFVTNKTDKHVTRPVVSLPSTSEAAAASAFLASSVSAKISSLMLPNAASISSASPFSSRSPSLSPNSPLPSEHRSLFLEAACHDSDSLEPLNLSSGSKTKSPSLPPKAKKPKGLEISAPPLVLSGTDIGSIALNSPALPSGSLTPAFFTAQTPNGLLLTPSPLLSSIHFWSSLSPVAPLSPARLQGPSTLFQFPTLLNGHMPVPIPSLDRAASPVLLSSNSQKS", "conditions": "protein: recombinant; tags: N-terminal GST; dsDNA, one strand shown", "procedure,_shortened": "as §1"}, "[6]": {"target": "T4, SPIC (Homo sapiens, UniProt Q8N5J4 1-248)", "T4 sequence": "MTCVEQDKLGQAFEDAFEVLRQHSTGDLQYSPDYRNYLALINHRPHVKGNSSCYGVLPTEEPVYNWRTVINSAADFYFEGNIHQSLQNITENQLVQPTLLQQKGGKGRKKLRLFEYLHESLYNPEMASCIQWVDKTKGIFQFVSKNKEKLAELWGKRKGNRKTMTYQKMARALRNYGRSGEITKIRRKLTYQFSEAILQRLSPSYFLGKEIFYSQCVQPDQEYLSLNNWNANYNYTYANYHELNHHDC", "conditions": "protein: recombinant; tags: N-terminal GST; dsDNA, one strand shown", "procedure,_shortened": "as §1"}, "[7]": {"target": "T5, ELK4 (Homo sapiens, UniProt P28324-2 1-405)", "T5 sequence": "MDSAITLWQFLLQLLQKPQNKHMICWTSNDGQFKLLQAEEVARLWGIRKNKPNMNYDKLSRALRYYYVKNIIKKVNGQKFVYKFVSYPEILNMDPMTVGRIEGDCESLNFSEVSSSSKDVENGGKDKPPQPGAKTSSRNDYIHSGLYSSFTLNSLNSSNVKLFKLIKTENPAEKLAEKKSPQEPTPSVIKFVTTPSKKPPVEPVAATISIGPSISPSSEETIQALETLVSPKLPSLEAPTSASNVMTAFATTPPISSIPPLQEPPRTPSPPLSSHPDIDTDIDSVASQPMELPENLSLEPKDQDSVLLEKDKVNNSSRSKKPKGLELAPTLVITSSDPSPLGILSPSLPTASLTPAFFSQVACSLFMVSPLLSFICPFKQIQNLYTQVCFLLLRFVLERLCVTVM", "conditions": "protein: recombinant; tags: N-terminal GST; dsDNA, one strand shown", "procedure,_shortened": "as §1"}, "[8]": {"target": "T6, ETV2 (Homo sapiens, UniProt O00321 1-342)", "T6 sequence": "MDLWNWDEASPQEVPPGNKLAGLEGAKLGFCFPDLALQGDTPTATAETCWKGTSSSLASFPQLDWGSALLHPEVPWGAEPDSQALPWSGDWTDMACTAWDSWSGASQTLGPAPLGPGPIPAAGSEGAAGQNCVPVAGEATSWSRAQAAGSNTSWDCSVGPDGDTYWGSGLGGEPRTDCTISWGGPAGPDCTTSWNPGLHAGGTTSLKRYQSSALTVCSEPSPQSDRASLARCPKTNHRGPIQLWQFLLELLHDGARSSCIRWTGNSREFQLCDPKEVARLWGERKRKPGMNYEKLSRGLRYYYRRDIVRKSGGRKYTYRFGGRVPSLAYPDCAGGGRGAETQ", "conditions": "protein: recombinant; tags: N-terminal GST; dsDNA, one strand shown", "procedure,_shortened": "as §1"}, "[9]": {"target": "CRX (Homo sapiens, UniProt O43186 1-299)", "sequence (O43186 whole entry)": "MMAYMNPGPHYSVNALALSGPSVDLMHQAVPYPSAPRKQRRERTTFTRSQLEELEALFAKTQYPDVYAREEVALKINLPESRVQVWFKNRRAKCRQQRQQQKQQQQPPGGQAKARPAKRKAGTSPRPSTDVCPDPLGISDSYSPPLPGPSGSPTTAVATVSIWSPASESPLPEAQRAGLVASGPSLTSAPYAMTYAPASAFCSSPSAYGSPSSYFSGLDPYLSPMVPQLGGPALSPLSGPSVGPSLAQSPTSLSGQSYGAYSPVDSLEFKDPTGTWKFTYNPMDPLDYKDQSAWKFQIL", "conditions": "protein: recombinant; tags: N-terminal GST; dsDNA, one strand shown", "procedure,_shortened": "as §1"}, "[10]": {"target": "T7, ERF (Homo sapiens, UniProt P50548 1-548)", "T7 sequence": "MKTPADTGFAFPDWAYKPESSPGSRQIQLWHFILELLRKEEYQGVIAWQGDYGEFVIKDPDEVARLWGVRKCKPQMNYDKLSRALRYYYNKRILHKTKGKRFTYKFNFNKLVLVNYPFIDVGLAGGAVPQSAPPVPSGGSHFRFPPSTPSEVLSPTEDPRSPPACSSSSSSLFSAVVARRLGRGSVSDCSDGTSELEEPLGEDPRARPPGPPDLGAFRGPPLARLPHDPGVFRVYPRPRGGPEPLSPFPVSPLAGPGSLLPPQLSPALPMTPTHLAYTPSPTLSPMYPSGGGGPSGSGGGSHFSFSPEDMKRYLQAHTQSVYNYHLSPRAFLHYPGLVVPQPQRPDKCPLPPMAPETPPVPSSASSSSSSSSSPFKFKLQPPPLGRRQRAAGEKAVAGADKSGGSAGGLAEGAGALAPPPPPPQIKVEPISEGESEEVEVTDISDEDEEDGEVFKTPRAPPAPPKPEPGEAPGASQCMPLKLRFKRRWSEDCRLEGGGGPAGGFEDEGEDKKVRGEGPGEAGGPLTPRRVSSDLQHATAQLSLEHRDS", "conditions": "protein: recombinant; tags: N-terminal GST; dsDNA, one strand shown", "procedure,_shortened": "as §1"}, "[11]": {"target": "T8, SPDEF (Homo sapiens, UniProt O95238 1-335)", "T8 sequence": "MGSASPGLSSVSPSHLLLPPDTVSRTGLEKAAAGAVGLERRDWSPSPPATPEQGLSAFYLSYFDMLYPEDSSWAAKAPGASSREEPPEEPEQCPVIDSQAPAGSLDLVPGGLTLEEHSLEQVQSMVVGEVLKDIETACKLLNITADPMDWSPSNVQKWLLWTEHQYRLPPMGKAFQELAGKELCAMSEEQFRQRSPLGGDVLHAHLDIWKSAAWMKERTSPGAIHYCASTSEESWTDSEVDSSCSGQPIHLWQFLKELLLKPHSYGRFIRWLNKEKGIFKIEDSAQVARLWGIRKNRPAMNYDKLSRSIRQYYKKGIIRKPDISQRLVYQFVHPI", "conditions": "protein: recombinant; tags: N-terminal GST; dsDNA, one strand shown", "procedure,_shortened": "as §1"}, "[12]": {"target": "T9, ETV7 (Homo sapiens, UniProt Q9Y603 1-341)", "T9 sequence": "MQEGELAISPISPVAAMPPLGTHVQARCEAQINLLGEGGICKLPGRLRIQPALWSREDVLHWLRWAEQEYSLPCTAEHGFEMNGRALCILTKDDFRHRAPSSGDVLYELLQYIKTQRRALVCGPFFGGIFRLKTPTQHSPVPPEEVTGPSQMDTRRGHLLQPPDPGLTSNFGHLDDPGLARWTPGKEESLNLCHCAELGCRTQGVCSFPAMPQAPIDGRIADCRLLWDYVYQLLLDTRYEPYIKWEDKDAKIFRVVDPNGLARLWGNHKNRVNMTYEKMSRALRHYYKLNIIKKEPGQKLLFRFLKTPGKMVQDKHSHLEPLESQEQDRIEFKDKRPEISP", "conditions": "protein: recombinant; tags: N-terminal GST; dsDNA, one strand shown", "procedure,_shortened": "as §1"}, "[13]": {"target": "T10, ETV3 (Homo sapiens, UniProt P41162-2 1-143)", "T10 sequence": "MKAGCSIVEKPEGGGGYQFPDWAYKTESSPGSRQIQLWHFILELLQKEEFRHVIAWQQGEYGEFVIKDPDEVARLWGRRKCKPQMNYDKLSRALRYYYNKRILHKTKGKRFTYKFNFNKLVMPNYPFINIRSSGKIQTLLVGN", "conditions": "protein: recombinant; tags: N-terminal GST; dsDNA, one strand shown", "procedure,_shortened": "as §1"}}, "data": [{"sequence": "CAGAAG", "values": [{"measurement": "binding signal", "setting": "[1]", "result": "1.32 fold enrichment (6-mer frequency, TF over GST control)"}]}, {"sequence": "GAGAAT", "values": [{"measurement": "binding signal", "setting": "[1]", "result": "1.44 fold enrichment (6-mer frequency, TF over GST control)"}]}, {"sequence": "CGCGAA", "values": [{"measurement": "binding signal", "setting": "[2]", "result": "1.04 fold enrichment (6-mer frequency, TF over GST control)"}, {"measurement": "binding signal", "setting": "[3]", "result": "1.01 fold enrichment (6-mer frequency, TF over GST control)"}, {"measurement": "binding signal", "setting": "[4]", "result": "1.03 fold enrichment (6-mer frequency, TF over GST control)"}, {"measurement": "binding signal", "setting": "[5]", "result": "1.05 fold enrichment (6-mer frequency, TF over GST control)"}, {"measurement": "binding signal", "setting": "[1]", "result": "1.76 fold enrichment (6-mer frequency, TF over GST control)"}, {"measurement": "binding signal", "setting": "[6]", "result": "1.02 fold enrichment (6-mer frequency, TF over GST control)"}, {"measurement": "binding signal", "setting": "[7]", "result": "1.08 fold enrichment (6-mer frequency, TF over GST control)"}, {"measurement": "binding signal", "setting": "[8]", "result": "1.11 fold enrichment (6-mer frequency, TF over GST control)"}, {"measurement": "binding signal", "setting": "[9]", "result": "1.05 fold enrichment (6-mer frequency, TF over GST control)"}, {"measurement": "binding signal", "setting": "[10]", "result": "1.01 fold enrichment (6-mer frequency, TF over GST control)"}, {"measurement": "binding signal", "setting": "[11]", "result": "1.01 fold enrichment (6-mer frequency, TF over GST control)"}, {"measurement": "binding signal", "setting": "[12]", "result": "1.1 fold enrichment (6-mer frequency, TF over GST control)"}, {"measurement": "binding signal", "setting": "[13]", "result": "1.01 fold enrichment (6-mer frequency, TF over GST control)"}]}, {"sequence": "GCAGAA", "values": [{"measurement": "binding signal", "setting": "[1]", "result": "1.15 fold enrichment (6-mer frequency, TF over GST control)"}, {"measurement": "binding signal", "setting": "[6]", "result": "1.03 fold enrichment (6-mer frequency, TF over GST control)"}]}, {"sequence": "GAGAAG", "values": [{"measurement": "binding signal", "setting": "[1]", "result": "1.22 fold enrichment (6-mer frequency, TF over GST control)"}]}]}
